Compound activity: PubChem, National Center for Advancing Translational Sciences (NCATS)
An excerpt weighted towards active compounds, which were near 8.8% of everything screened.
Lamin A splicing: qHTS Assay for Modulators of Lamin A Splicing | HeLa LMNA splicing GFP/RFP minigene ratio, 48 h | Potency, µM (highest dose often 46.1 µM), for the others: at the top dose ratio change, negative = inhibition, usual class: inhibitors | 200,000 tested, 0.01% active | AID 1487, 2009; active means well fitted inhibition curve with a large enough effect in the signal ratio, with a control signal flat, not every such curve was filed as active; inconclusive means small, poorly fitted or top-dose-only effect, or effect the other way, or a change in a side signal; the % refers to the signal ratio; further: on the % scale 0 is the no-effect control and ±100 the full control effect
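S3 HeLa cells stably expressing lamin A-EGFP splicing minigene plus DsRed2, 600 cells/well, 48 h compound exposure at 37C. Laser-scanning cytometry; analysed as GFP (500-530 nm)/RFP (575-640 nm) total intensity ratio; 0.5% DMSO vehicle.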
HTT cytoprotect: qHTS Multiplex Assay to Identify Dual Action Probes in a Cell Model of Huntington: Cytoprotection (ATP); PC12 HTT-Q103 induced, cytoprotection, ATP luminescence, 40 h; Potency, µM (highest dose often 56.4 µM), without a hit: cytoprotection (ATP increase), hits mostly activators; 230,000 tested, 0.14% active; further: % of control where 0% means no effect; nearly all actives have a fitted effect of over 45% in size
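Compounds added alongside 100 nM tebufenozide, which induces toxic Q103 huntingtin exon 1-GFP in stable PC12 cells; surviving cells quantified by luminescent ATP measurement. Medium: phenol red-free DMEM, 5% equine and 5% calf serum.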
HPGD block: qHTS Assay for Inhibitors of HPGD (15-Hydroxyprostaglandin Dehydrogenase) | 150,000 tested, 4.3% active | 15-hydroxyprostaglandin dehydrogenase [NAD(+)] (Homo sapiens), P15428 | purified HPGD, NADH fluorescence kinetic, PGE2 substrate | Potency, µM, without a hit: at the top dose activity change, negative = inhibition, actives largely listed as inhibitors; active means well fitted inhibition curve with a large enough effect, not every such curve was filed as active; inconclusive means small, poorly fitted or top-dose-only effect, or another doubt; inactive means no such curve, though single readings can be large or run the other way; further: on the % scale 0 is the no-effect control and ±100 the full control effect
Target sequence (P15428 whole entry, looked up): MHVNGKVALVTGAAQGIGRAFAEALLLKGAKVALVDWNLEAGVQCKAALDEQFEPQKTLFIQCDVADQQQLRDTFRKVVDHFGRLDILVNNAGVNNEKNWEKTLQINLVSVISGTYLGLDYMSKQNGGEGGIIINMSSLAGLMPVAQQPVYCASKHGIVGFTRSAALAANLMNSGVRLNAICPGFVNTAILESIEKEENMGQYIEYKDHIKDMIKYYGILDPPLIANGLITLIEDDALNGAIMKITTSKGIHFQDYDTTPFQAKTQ
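20 nM HPGD preincubated 15 min at room temperature with compound in 50 mM Tris-HCl pH 8, 0.01% Tween 20. Started with 1 mM NAD+ and 30 uM prostaglandin E2; NADH fluorescence (360/450 nm) read 5 times over 30-s intervals, last minus first.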
ALDH1A1 inh: qHTS Assay for Inhibitors of Aldehyde Dehydrogenase 1 (ALDH1A1) | Aldehyde dehydrogenase 1A1 (Homo sapiens), P00352 | Purified ALDH1A1, NADH fluorescence, propionaldehyde substrate | Potency, µM (highest dose often 75.3 µM), without a hit: top-dose activity, negative = inhibition, actives largely listed as inhibitors | 220,000 tested, 7.3% active | AID 1030, 2008; active means well fitted inhibition curve with a large enough effect, not every such curve was filed as active; inconclusive means small, poorly fitted or top-dose-only effect, or another doubt; inactive means no such curve, though single readings can be large or run the other way;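 further: plate controls were no enzyme wells and a reference inhibitor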
HttQ103 aggreg: qHTS Multiplex Assay to Identify Dual Action Probes in a Cell Model of Huntington: Aggregate Formation (GFP) | PC12 HttQ103-GFP aggregates, Acumen cytometry, 40 h | Potency, µM (series often up to 46.1 µM), inactives show at the top dose activity change, negative = inhibition, usual class: inhibitors | 220,000 tested, 1.1% active | AID 1688, 2009; further: on the % scale 0 is the no-effect control and ±100 the full control effect; nearly all actives have a fitted effect of over 60% in size
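Using laser scanning cytometry, GFP-positive aggregates were counted after lysis of PC12 cells induced with 100 nM tebufenozide to express HTT exon 1 Q103–GFP. Compounds were tested in titration.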
Numbers without * were called inactive; ! = not active in a repeat; [ ] = remark or other dose. Unless noted, the call rests on the fitted dose curve; in most records, active means well fitted curve in the direction sought with a large enough effect; inconclusive means small, poorly fitted or top-dose-only effect, or another doubt; inactive means no such curve, though single readings can be large; an effect the other way counts as inactive or inconclusive. Potency means the concentration at half of the fitted maximal effect.

Screening O=C(CSc1ncn(-c2ccccc2)n1)Nc1nc(-c2ccccc2)cs1 returned Lamin A splicing -2%, HTT cytoprotect 9%[10 µM], HPGD block -3%, ALDH1A1 inh 3% and HttQ103 aggreg 17%.
CN(Cc1ccccc1)C(=O)[C@H](Cc1ccc2ccccc2c1)NC(=O)[C@@H]1CCCN1C(=O)Nc1ccccc1[N+](=O)[O-] was read as HPGD block -6% and ALDH1A1 inh -4%.
Screening O=C1C(=C(c2ccccc2)c2ccccc2)Nc2ccccc21 returned Lamin A splicing inconclusive, HTT cytoprotect -18%, HPGD block -4%, ALDH1A1 inh 0.71µM* and HttQ103 aggreg -3%.
O=C(NC(=S)Nc1nc(-c2cccc3ccccc23)cs1)c1cc2ccccc2o1 was read as Lamin A splicing -10%, HTT cytoprotect 14%[10 µM], HPGD block -13%, ALDH1A1 inh 20µM* and HttQ103 aggreg inconclusive.
For Cc1cccc(NC(=S)NCC(C)CSc2ccc(Cl)cc2)c1 (configuration not stated) the results were Lamin A splicing 11%[9.22 µM], HTT cytoprotect -86%, ALDH1A1 inh inconclusive and HttQ103 aggreg inconclusive.
Fc1ccc(-n2c(Cc3ccccc3)nnc2SCc2nc(-c3cccs3)no2)cc1 was read as Lamin A splicing -11%, HTT cytoprotect 13%[10 µM], HPGD block -18%, ALDH1A1 inh 14µM* and HttQ103 aggreg -19%.
`Cc1cccc(-n2c(CNC(=O)c3ccc(S(=O)(=O)N(C)C)cc3)nnc2SCC(=O)Nc2ccc(F)cc2)c1` gave Lamin A splicing 2%, HTT cytoprotect 13%[10 µM], HPGD block -13%, ALDH1A1 inh 0.45µM* and HttQ103 aggreg 12%.
For O=C(/C=C/c1ccc(O)c(O)c1)OC(Cc1ccc(O)c(O)c1)C(=O)O (configuration not stated) the results were HTT cytoprotect inconclusive, HPGD block 22µM*! and ALDH1A1 inh -15%.
`O=c1c(O)c(-c2cccc(O)c2)oc2ccccc12` gave HTT cytoprotect 29%[1.9 µM], HPGD block 28µM* and ALDH1A1 inh inconclusive.
For Cc1ccc(CNC(=O)COC(=O)c2ccc(Br)cc2)cc1 the results were Lamin A splicing 3%, HPGD block -11%, ALDH1A1 inh 11% and HttQ103 aggreg -17%.
Screening O=C1OC(c2ccc(O)c(-c3ccccc3)c2)(c2ccc(O)c(-c3ccccc3)c2)c2c(Cl)c(Cl)c(Cl)c(Cl)c21 returned HTT cytoprotect 5%[10 µM], HPGD block -8% and ALDH1A1 inh 19%[13.5 µM].
`Cc1ccc(NCc2nnc(SCc3ccc(C#N)cc3)n2Cc2ccco2)c(C)c1` gave Lamin A splicing -19%, HTT cytoprotect 9%[10 µM], HPGD block 1%, ALDH1A1 inh -7% and HttQ103 aggreg 2%.
Screening C=C1C(=O)C=C2CN(C(=O)c3ccccc3)[C@@](Cc3ccc(OC)cc3)(C(=O)OC)[C@@H]12 returned HTT cytoprotect -116%, HPGD block 7.1µM* and ALDH1A1 inh inconclusive.
`Cc1cccc(NS(=O)(=O)c2ccc(C3CCCCC3)cc2)c1` gave Lamin A splicing inconclusive, HTT cytoprotect -57%, HPGD block 4%, ALDH1A1 inh -4% and HttQ103 aggreg 11µM*.
`CCOc1ccc(N2C(=O)C(Cl)=C(Nc3ccccc3O)C2=O)cc1` gave Lamin A splicing -12%, HTT cytoprotect -3%, HPGD block 25µM*, ALDH1A1 inh 14µM* and HttQ103 aggreg 7%.
Screening COc1ccc(/C=N/NC(=O)c2ccc3nc[nH]c3c2)cc1 returned HTT cytoprotect -6%[10 µM], ALDH1A1 inh 5% and HttQ103 aggreg -16%[9.22 µM].
Screening CC1CCc2c(sc3nc(CN4CCOCC4)nc(NS(=O)(=O)c4cccc([N+](=O)[O-])c4)c23)C1 (configuration not stated) returned Lamin A splicing -8%, HTT cytoprotect -23%, HPGD block -11%, ALDH1A1 inh 4.5µM* and HttQ103 aggreg inconclusive.
Screening Cc1ccccc1CSc1ncc(CO)n1Cc1ccc(F)cc1 returned Lamin A splicing 9%[46 µM].
`CC1=C(C(=O)Nc2cccnc2)C(c2ccccn2)n2nnnc2N1` (configuration not stated) gave Lamin A splicing -7%, HTT cytoprotect -47%, HPGD block -17%, ALDH1A1 inh 14µM* and HttQ103 aggreg -24%.
`COc1ccc(CONc2ncnc3nonc23)cc1[N+](=O)[O-]` gave HTT cytoprotect inconclusive, ALDH1A1 inh 14µM* and HttQ103 aggreg -20%.
O=C(c1cc(-c2ccco2)nn1-c1cccc(Cl)c1)N1CCCCC1 was read as Lamin A splicing 1%, HTT cytoprotect -1%[10 µM], HPGD block 1.6µM*, ALDH1A1 inh 3.5µM* and HttQ103 aggreg 31%.
`COc1ccc(C(=O)NC2CC(=O)N(c3ccc4c(c3)OCCO4)C2)cc1` (configuration not stated) gave Lamin A splicing -2%[46 µM].
For CSC(SC)=C(C#N)C(=O)c1ccccc1 the results were Lamin A splicing inconclusive, HTT cytoprotect -32%[10 µM], ALDH1A1 inh 22µM* and HttQ103 aggreg 7%[9.22 µM].
`CCOc1ccc(N2CC(NC(=O)Cc3ccccc3)CC2=O)cc1` (configuration not stated) gave Lamin A splicing 10%[46 µM].
NS(=O)(=O)c1cccc(NC(=O)c2cccs2)c1 was read as HTT cytoprotect 6%[10 µM] and HttQ103 aggreg -9%[9.22 µM].
For CCC(C)(C)n1nnnc1C(c1cccnc1)N1CCCc2ccccc21 (configuration not stated) the results were Lamin A splicing 0%, HTT cytoprotect 25%[10 µM], HPGD block -4%, ALDH1A1 inh inconclusive and HttQ103 aggreg -11%.
CCN(CCO)c1nc(SC)nc2c1sc1nc(-c3ccco3)c3c(c12)CCC3 was read as Lamin A splicing inconclusive, HTT cytoprotect 19%, HPGD block inconclusive, ALDH1A1 inh 2µM* and HttQ103 aggreg inconclusive.
CCOC(=O)Nc1nc(-c2ccc(Cl)cc2Cl)cs1 was read as Lamin A splicing inconclusive, HTT cytoprotect 8%[10 µM], HPGD block -14%, ALDH1A1 inh 11% and HttQ103 aggreg -3%.
CCC[C@@H]1O[C@@H]2C[C@@H]3[C@H]4CCC5=CC(=O)C=C[C@@]5(C)[C@H]4[C@H](O)C[C@@]3(C)[C@@]2(C(=O)CO)O1 was read as Lamin A splicing 10%, HTT cytoprotect -14%[40.3 µM], HPGD block -1%, ALDH1A1 inh -2%[20.9 µM] and HttQ103 aggreg -3%.
Cc1nnn(C23CC4CC(CC(C(=O)NN)(C4)C2)C3)n1 was read as Lamin A splicing -5%, HPGD block 2%, ALDH1A1 inh 1.4µM* and HttQ103 aggreg 3%.
